From PubChem BioAssay
Unmarked numbers belong to inactive results. No rule for the calls is given here.

Tested on: Aerobactin synthetase IucA (Klebsiella pneumoniae hvKP1)
Assay: IucA enzyme inhibition, primary screen, biochemical, Spectrum library (AID 1346200);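 also: 100% = wells without compound and 0% = wells lacking enzyme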
Conditions: malachite green pyrophosphate, A620, at 8 µM, stronger effect = lower value

| Structure (SMILES) | activity remaining |
| --- | --- |
| C#C[C@]1(OC(C)=O)CCC2C3CCC4=CC(=O)CC[C@@H]4C3CC[C@@]21C (some centres not stated) | 93% |
| NC(=O)NC(=O)Cc1ccccc1 | 93% |
| O=c1[nH]c(=O)n(C2C[C@@H](O)[C@@H](CO)O2)cc1F (some centres not stated) | 120% |
| O=C(O)c1ccccc1OP(=O)(O)O | 116% |
| CC(=O)NCc1c(I)c(NC(C)=O)c(I)c(C(=O)O)c1I | 98.7% |
| Cn1nnnc1SCC1=C(C(=O)O)N2C(=O)C(NC(=O)C(O)c3ccccc3)C2SC1 (configuration not stated) | 121% |
| OC[C@H]1O[C@@H](O[C@@H]2[C@@H](CO)O[C@](O)(CO)[C@H]2O)[C@H](O)[C@@H](O)[C@H]1O | 121% |
| O=C(O)CCNC(=O)c1ccccc1 | 103% |
| CC(C)=CCOc1cc2oc(=O)ccc2cc1O | 109% |
| OC(Cn1cncn1)(Cn1cncn1)c1ccc(F)cc1F | 105% |
| COc1c(C(C)C)oc2cc3oc(=O)ccc3cc12 | 102% |
| CCN(CC)CCNC(=O)COc1ccc(OC)cc1 | 108% |
